Potency and activity change, positive = activation data for 31 compounds are collected here from PubChem BioAssay (NCATS).

Values without a mark were called inactive. Results filed as inconclusive are left out. Active and inactive are the calls of the source. Calls follow the shape of the dose curve; as a rule, active = well fitted curve in the direction sought with a large enough effect; inconclusive = small, poorly fitted or top-dose-only effect, or another doubt; inactive = no such curve, though single readings can be large; an effect the other way counts as inactive or inconclusive.

Assay [1] can be described thus: qHTS for Inhibitors of Plasmodium falciparum (DD2) proliferation (AID 504314).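 Also: parasite DNA measured by SYBR Green fluorescence after red cell lysis; plate controls were DMSO vehicle for no effect and artemisinin wells for full effect.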 The essentials: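 Fluorescence read-out (ex 485/em 535 nm) of SYBR Green-stained parasite DNA quantifies intraerythrocytic growth. Cultures at 0.3% parasitemia and 2.5% hematocrit were treated for 72 h; data normalized to DMSO and 0.29 uM artemisinin wells.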
Assay [2] in a line: qHTS for Inhibitors of Plasmodium falciparum (7G8) proliferation (AID 504316). Also: nearly all actives have a fitted effect of over 65% in size. Also: potency is read from the fitted curve at half-maximal effect. The essentials:
(§1)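 Erythrocytes infected with P. falciparum line (0.3% parasitemia, 2.5% hematocrit final) incubated with compounds 72 h at 37 °C, 5% CO2; SYBR Green lysis buffer added, fluorescence read next day. Normalized to 0.29 uM artemisinin and DMSO.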
For orientation: qHTS replaces the single test concentration by a dilution series.

The nature of assay [3]: qHTS for Inhibitors of Plasmodium falciparum (CP250) proliferation (AID 504320).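 Also: plate controls were DMSO vehicle for no effect and 0.29 µM artemisinin control for full effect.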 The essentials: as §1
In assay [4] the target is Cytochrome P450 3A4 (Homo sapiens) (UniProt P08684). The assay can be described thus: qHTS Assay for Activators of Cytochrome P450 3A4 (AID 885). Also: nearly all actives have a fitted effect of over 65% in size. An outline of the steps:
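Quantitative HTS format: compounds preincubated with 20nM human CYP3A4 and Luciferin-PPXE substrate at KM, reaction started by NADPH regeneration, stopped after 60 min, luciferase luminescence read 20 min later.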

The nature of assay [5]: qHTS for Inhibitors of Plasmodium falciparum (HB3) proliferation (AID 504318).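 Also: 0% = DMSO vehicle and -100% = artemisinin control; nearly all actives have a fitted effect of over 60% in size.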 An outline of the steps: as §1
The target of assay [6] is Cytochrome P450 2C9 (Homo sapiens) (UniProt P11712). Kind of assay: qHTS Assay for Inhibitors and Substrates of Cytochrome P450 2C9 (AID 883). Also: % is scaled to controls: 0 for no effect and ±100 for the full control effect; nearly all actives have a fitted effect of over 60% in size. An outline of the steps: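 Luminescent read-out of deoxyluciferin hydroxylation, normalized to 57uM sulphaphenazole (AC100). Reaction: 10nM enzyme, 100uM Luciferin-H (equal to KM), 25mM KPO4, 10 min compound preincubation, then 60 min with NADPH regeneration, both at 37C.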

The target in assay [7] is Cytochrome P450 3A4 (Homo sapiens) (UniProt P08684). The assay can be described thus: qHTS Assay for Inhibitors and Substrates of Cytochrome P450 3A4 (AID 884). Also: potency is read from the fitted curve at half-maximal effect; nearly all actives have a fitted effect of over 50% in size. The essentials:
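20 nM human CYP3A4 with 25 uM Luciferin-PPXE (at KM) in 200 mM KPO4, preincubated 10 min with compound; NADPH regeneration started a 60 min RT reaction. Luciferin detected by luminescence, normalized to 57 uM ketoconazole as full inhibition.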

For assay [8], the target named is Cytochrome P450 2D6 (Homo sapiens) (UniProt P10635). Kind of assay: qHTS Assay for Inhibitors and Substrates of Cytochrome P450 2D6 (AID 891).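 Also: luciferin methyl ether substrate demethylated by CYP2D6 with NADPH regeneration; % is scaled to controls: 0 for no effect and ±100 for the full control effect; nearly all actives have a fitted effect of over 60% in size.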 The essentials: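 Human CYP2D6 (5 nM) with 30 uM Luciferin-ME EGE (at Km) in 100 mM KPO4, compound preincubated 10 min, then NADPH regeneration system for 60 min at room temperature. Luciferin read by luminescence; normalized to 1.43 uM quinidine.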

Assay [9] is described as follows: qHTS for Inhibitors of Plasmodium falciparum (GB4) proliferation (AID 504315).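 Also: 0% = DMSO vehicle and -100% = 0.29 µM artemisinin control; nearly all actives have a fitted effect of over 50% in size.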 An outline of the steps: as §1

Cytochrome P450 3A4 (Homo sapiens), sequence (P08684 whole entry, looked up): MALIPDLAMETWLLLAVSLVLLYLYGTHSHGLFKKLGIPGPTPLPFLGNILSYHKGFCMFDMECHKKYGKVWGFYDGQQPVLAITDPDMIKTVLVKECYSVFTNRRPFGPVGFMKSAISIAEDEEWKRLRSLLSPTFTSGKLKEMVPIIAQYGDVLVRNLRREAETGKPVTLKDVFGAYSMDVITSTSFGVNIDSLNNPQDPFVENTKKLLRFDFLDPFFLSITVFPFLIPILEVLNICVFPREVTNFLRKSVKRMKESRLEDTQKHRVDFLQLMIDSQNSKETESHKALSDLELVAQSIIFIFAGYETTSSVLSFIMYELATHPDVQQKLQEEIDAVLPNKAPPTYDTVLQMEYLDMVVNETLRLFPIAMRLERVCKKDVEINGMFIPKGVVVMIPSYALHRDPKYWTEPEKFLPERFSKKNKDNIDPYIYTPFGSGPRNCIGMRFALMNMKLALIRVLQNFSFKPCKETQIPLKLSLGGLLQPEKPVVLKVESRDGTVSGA
Cytochrome P450 2D6 (Homo sapiens), sequence (P10635 whole entry, looked up): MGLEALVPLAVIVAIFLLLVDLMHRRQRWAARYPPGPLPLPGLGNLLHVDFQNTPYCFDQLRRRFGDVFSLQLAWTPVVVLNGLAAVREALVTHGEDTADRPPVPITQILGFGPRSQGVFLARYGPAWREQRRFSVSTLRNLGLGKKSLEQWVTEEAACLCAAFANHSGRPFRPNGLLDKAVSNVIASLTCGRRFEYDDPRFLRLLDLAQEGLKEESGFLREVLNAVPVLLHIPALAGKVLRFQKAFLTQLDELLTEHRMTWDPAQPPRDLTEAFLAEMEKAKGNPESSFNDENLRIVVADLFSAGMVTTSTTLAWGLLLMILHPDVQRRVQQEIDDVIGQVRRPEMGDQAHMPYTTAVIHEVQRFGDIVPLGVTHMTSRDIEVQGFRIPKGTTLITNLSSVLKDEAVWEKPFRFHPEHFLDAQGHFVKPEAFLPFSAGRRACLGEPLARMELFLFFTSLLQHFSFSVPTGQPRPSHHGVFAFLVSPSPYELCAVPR
Cytochrome P450 2C9 (Homo sapiens), sequence (P11712 whole entry, looked up): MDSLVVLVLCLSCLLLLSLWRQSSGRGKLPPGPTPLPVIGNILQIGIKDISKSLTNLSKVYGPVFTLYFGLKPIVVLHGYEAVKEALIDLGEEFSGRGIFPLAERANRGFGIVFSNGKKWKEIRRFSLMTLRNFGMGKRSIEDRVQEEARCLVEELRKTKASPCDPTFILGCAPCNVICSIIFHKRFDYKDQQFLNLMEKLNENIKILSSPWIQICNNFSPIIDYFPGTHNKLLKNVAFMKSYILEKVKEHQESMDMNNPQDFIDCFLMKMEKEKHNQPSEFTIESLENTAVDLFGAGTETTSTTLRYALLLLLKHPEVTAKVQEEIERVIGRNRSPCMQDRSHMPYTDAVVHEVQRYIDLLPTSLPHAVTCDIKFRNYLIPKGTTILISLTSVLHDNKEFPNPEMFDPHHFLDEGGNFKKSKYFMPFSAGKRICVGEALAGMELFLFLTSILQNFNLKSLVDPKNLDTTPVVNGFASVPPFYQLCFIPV

Take `COC(=O)C1=C(C(=O)OC)[C@@H]2N(Cc3ccccc3)c3ccccc3[C@@]23CCC(=O)N(CC2CCCCC2)C3=N1`: the Potency result in [1], in assay [2] and in assay [3] was “inactive” each time.
As to `COC(=O)C1=C(C(=O)OC)[C@@H]2N(C)c3ccc(OC)cc3[C@@]23C[C@@H](C(=O)OC)N(S(=O)(=O)c2ccc(OC)cc2)C3=N1`, the Potency result in [1] and in assay [3] was “inactive” throughout.
Regarding `COC(=O)CCC(=O)OC1(C)C(=O)C2=CN(c3ccc(OC)cc3)C(c3ccc(OC)cc3)=CC2=C(Br)C1=O` (centres undefined), the Potency entry in assay [1] and in assay [3] was “inactive” in each case.
For `COC(=O)N1CCc2cc(OC)c(OC)cc2C1Cc1ccc(OC)cc1` (centres undefined), the activity change, positive = activation in [4] was -32.2% [at 11.4 µM]. In addition, the Potency result in [1], in assay [2], in assay [5] and in assay [3] was “inactive” in each case.
As to `C=C(C(C)=O)C(O)c1ccc2ccccc2c1` (centres undefined), the Potency result in assay [1], in [5] and in [3] was “inactive” throughout.
With `COC(=O)C1=C(C(=O)OC)[C@@H]2N(C)c3ccccc3[C@@]23C[C@@H](C(=O)OC)N(S(=O)(=O)c2ccc4c(c2)OCCN4C)C3=N1`, the Potency entry in assay [1] and in assay [3] was “inactive” each time.
On to `CCCCS(=O)(=O)N1CCc2nc(COc3ccccc3)c3c(c2C1)CO[C@@H](C)C3`, for which the Potency entry in [1], in assay [2] and in [3] was “inactive” each time.
Regarding `C=CCN1c2ccccc2[C@]23C[C@@H](C(=O)OC)N(S(=O)(=O)CCCC)C2=NC(C(=O)OC)=C(C(=O)OC)[C@H]13`, the Potency result in assay [1], in [5] and in assay [3] was “inactive” in each case.
As for `COC(=O)CCCC1=CC2=C(c3ccccc3)C(=O)C(C)(OC(=O)C3CCCC3)C(=O)C2=CN1Cc1ccccc1` (centres undefined), the Potency result in assay [1], in assay [2] and in assay [3] was “inactive” in each case.
Consider `C#CCCOC(=O)N1C2=NC(C(=O)OC)=C(C(=O)OC)[C@@H]3N(CC#CC)c4ccccc4[C@]23C[C@H]1C(=O)OC`, for which the Potency entry in assay [1] and in assay [3] was “inactive” throughout.
For `COC(=O)CCC(=O)OC1(C)C(=O)C=C2C=C(C3CC3)N(CC3CC3)C=C2C1=O` (centres undefined), the Potency result in [1] and in [5] was “inactive” each time.
`CCOC(=O)N1C2=NC(C(=O)OC)=C(C(=O)OC)[C@@H]3N(C)c4ccc(OC)cc4[C@]23C[C@H]1C(=O)OC`: the Potency entry in [1], in assay [2] and in [3] was “inactive” each time.
Take `CC#CCN1c2ccccc2[C@]23C[C@@H](C(=O)OC)N(C(C)=O)C2=NC(C(=O)OC)=C(C(=O)OC)[C@H]13`: the Potency entry in [1], in [2] and in assay [3] was “inactive” each time.
For `COC(=O)C1=C(C(=O)OC)[C@@H]2Nc3ccccc3[C@@]23C[C@@H](C(=O)OC)N(S(=O)(=O)c2ccc(C#N)cc2)C3=N1`, the Potency result in assay [1] and in [3] was “inactive” throughout.
For the compound `CCOC(=O)NN=C1C[C@@H](O)[C@@H](O)[C@@H]2[C@H]3C(=O)N(CC)C(=O)[C@@H]3CC[C@@H]12`, the Potency result in [1], in assay [2], in assay [5] and in assay [3] was “inactive” in each case.
Take `CCCCCCCC1=Cc2ccccc2C(C(C(C)=O)C(=O)OC)N1C(=O)OC` (centres undefined): the Potency result in assay [1] and in [3] was “inactive” throughout.
Consider `CC#CCN1c2ccccc2[C@]23C[C@@H](C(=O)OC)N(C(=O)c4cccs4)C2=NC(C(=O)OC)=C(C(=O)OC)[C@H]13`, for which the Potency result in assay [1], in assay [5] and in assay [3] was “inactive” each time.
As to `C=CCN1c2ccccc2[C@]23C[C@@H](C(=O)OC)N=C2NC(C(=O)OC)=C(C(=O)OC)[C@H]13`, the Potency result in [1], in assay [2] and in [3] was “inactive” throughout.
With `COC(=O)C1=C(C(=O)OC)[C@@H]2N(C)c3ccc(OC)cc3[C@@]23C[C@@H](C(=O)OC)N(S(=O)(=O)c2ccc(C#N)cc2)C3=N1`, the Potency entry in [1] and in assay [3] was “inactive” each time. In addition, in assay [2], the Potency was 1690 nM (active).
In the case of `COC(=O)C1=C(C(=O)OC)[C@@H]2N(Cc3ccccc3)c3ccccc3[C@@]23C[C@@H](C(=O)OC)N(C(=O)c2ccc(Br)cc2)C3=N1`, the Potency entry in assay [1] and in assay [3] was “inactive” throughout.
As for `CCOC(=O)CCCNC(=O)N1CCc2nc(COc3ccccc3)c3c(c2C1)CO[C@@H](C)C3`, the Potency entry in assay [1] and in assay [3] was “inactive” each time. In addition, in assay [2], the Potency was 1510 nM (active).
As for `COC(=O)[C@@H](NC(=O)N1CCc2nc(-c3ccc(OC)cc3C)c3c(c2C1)CO[C@@H](c1ccccc1)C3)C(C)C`, the Potency result in [1] and in assay [3] was “inactive” in each case. Moreover, the Potency in assay [2] was 1690 nM (active).
`CCCCCCC(=O)Cc1cc(OC)c(OC)cc1C=C(C(=O)OCC)C(=O)OCC`: the Potency entry in assay [6], in [8], in assay [1], in [2], in assay [5] and in assay [3] was “inactive” in each case. Also, the Potency in assay [7] was 3160 nM (active). Also, in [4], the activity change, positive = activation is -90.7% [at 11.4 µM].
`C=C(C(C)=O)C(O)c1cccs1` (centres undefined): the Potency entry in assay [1], in [2] and in [3] was “inactive” throughout.
As for `COC(=O)[C@H]1[C@@H](C)N(CCc2cc(OC)c(OC)c(OC)c2)C(=O)N[C@H]1c1ccccc1`, the Potency entry in [1], in [5] and in assay [3] was “inactive” throughout.
For `CC(C)(C)N1C(=O)[C@@H]2[C@H]3[C@H](O)[C@H](O)CC(=NOCc4ccccc4)[C@H]3CC[C@H]2C1=O`, the Potency entry in assay [1], in [2] and in [3] was “inactive” each time.
Take `COC(=O)C1=C(C(=O)OC)[C@@H]2Nc3ccccc3[C@@]23C[C@@H](C(=O)OC)N(S(=O)(=O)c2ccc(OC)cc2)C3=N1`: the Potency entry in [1] and in assay [3] was “inactive” in each case.
As to `CCCCCCCc1cc2ccccc2c2c(C(=O)OC)c(-c3ccccc3)c(C(=O)OC)n12`, the Potency result in assay [9], in [2], in assay [5] and in [3] was “inactive” in each case.
Regarding `C=CC1=C2C=C(C3CC3)N(C3CC3)C=C2C(=O)C(C)(OC(=O)c2ccco2)C1=O` (centres undefined), the Potency result in assay [9], in [2], in assay [5] and in assay [3] was “inactive” throughout.
Take `CCCCC1=CC2=CC(=O)C(C)(OC(=O)CC)C(=O)C2=CN1CCc1ccc(Br)cc1` (centres undefined): the Potency result in [1] and in assay [3] was “inactive” in each case.
With `CCOC(=O)CN1C(=O)N(CC)C(C)=C(C(=O)OC)[C@@H]1c1ccccc1`, the Potency result in assay [9], in assay [2], in assay [5] and in assay [3] was “inactive” each time.
